Screening results (PubChem BioAssay)
IL-1B inflam inh – inhibitors of inflammasome signaling (IL-1 beta secretion); activity change, % at 57.5 µM; AID 743279; THP-1 LPS/ATP IL-1B secretion, AlphaLISA, 16 h; stronger effect = lower value; hit rate 4.7% among 360,000; in the data active means activity change below about -50%; inconclusive means mostly about -30% to -49%
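THP-1 cells pretreated 1 hr with compounds (up to 57.5 uM final), then stimulated with LPS (250 ng/mL final) plus ATP (1.25 mM final); secreted IL-1B measured by AlphaLISA after 16 hr, decreased signal indicating inhibition.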
TDP1 inh – TDP1 (human) enzyme inhibition. Q9NUW8. recombinant TDP1, AlphaScreen DNA substrate cleavage. Potency, µM (highest dose often 130 µM), for the others: at the highest dose activity change, negative = inhibition, actives largely listed as inhibitors. hit rate 0.28% among 350,000. AID 485290; further: potency means the concentration at half of the fitted maximal effect; nearly all actives have a fitted effect of over 40% in size
Target sequence (Q9NUW8 whole entry, looked up): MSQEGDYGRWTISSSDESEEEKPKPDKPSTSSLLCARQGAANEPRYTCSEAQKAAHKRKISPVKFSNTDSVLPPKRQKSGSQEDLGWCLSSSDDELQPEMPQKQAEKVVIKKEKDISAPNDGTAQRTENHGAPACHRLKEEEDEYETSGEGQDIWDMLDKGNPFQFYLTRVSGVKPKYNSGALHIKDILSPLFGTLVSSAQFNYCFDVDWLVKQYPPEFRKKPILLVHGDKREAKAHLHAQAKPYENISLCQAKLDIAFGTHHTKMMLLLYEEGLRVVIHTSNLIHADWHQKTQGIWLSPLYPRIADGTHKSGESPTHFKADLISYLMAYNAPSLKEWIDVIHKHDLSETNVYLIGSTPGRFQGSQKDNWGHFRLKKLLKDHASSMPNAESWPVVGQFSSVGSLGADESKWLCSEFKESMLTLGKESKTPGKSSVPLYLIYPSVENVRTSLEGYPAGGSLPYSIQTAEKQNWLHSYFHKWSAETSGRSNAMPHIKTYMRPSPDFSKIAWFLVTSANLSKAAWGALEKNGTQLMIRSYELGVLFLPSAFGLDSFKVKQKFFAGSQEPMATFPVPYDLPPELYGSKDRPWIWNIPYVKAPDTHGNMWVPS
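AlphaScreen read-out: signal falls as enzyme removes the 3' tyrosine-FITC from a 5'-biotinylated DNA oligo (15 nM, 5 min, RT). Enzyme was E. coli-made recombinant Tdp1 at 1 nM, exposed to compound for 15 min beforehand; beads 10 ug/ml, 10 min.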
CtBP-E1A inh – blocks the CtBP interaction with E1A; AlphaScreen GST-E1A/His-CtBP binding, 1536-well; stronger effect = lower value; activity change, % (test concentration not listed); hit rate 0.49% among 340,000; AID 651724; in the data active means activity change below about -65%; inconclusive means mostly about -30% to -63%
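GST-E1A and His-tagged CtBP (125 nM each as 5X stock) were preincubated with pin-transferred compound for 2 h at 37 °C in the dark, then glutathione donor and nickel acceptor beads were added for 1 h before AlphaScreen reading.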
TDP1 cell CPT – DT40-hTDP1 cell growth loss with CPT; chicken DT40 Tdp1-/-;hTDP1 cells + 20 nM CPT, ATP luminescence, 48 h; Potency, µM (titrated, usually from 46.2 µM), for the others: top-dose activity change, negative = growth inhibition, hits mostly inhibitors; hit rate 12% among 420,000; AID 686979; further: potency means the concentration at half of the fitted maximal effect; nearly all actives have a fitted effect of over 55% in size
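Cell growth measured by CellTiter-Glo luminescence after a minimum 48 h, 37 C compound exposure with 20 nM CPT in Tdp1-knockout DT40 cells stably expressing hTDP1, seeded 400/well; qHTS titration format.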
DT40 TDP1 no CPT – qHTS for Inhibitors of human tyrosyl-DNA phosphodiesterase 1 (TDP1): qHTS in cells in absence of CPT. DT40 Tdp1-/- hTDP1 cells, no CPT, ATP luminescence, 48 h. Potency, µM (titrated, usually from 46.2 µM), for inactives: at the highest dose activity change, negative = growth inhibition, hits mostly inhibitors. hit rate 15% among 420,000. AID 686978, 2013; further: potency means the concentration at half of the fitted maximal effect; nearly all actives have a fitted effect of over 55% in size
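Chicken DT40 Tdp1-/- cells complemented with human TDP1, screened without camptothecin (DMSO vehicle only), 400 cells/well. Compounds pin-transferred, cells incubated at 37 °C for at least 48 hr. Growth read as ATP-dependent luminescence (CellTiter-Glo, 30 min at RT).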
Six1-Eya2 inh – inhibitors of human Six1/Eya2 interaction; activity change, % (concentration not given with the values); AlphaScreen GST-Six1/His-Eya2 binding, biochemical; stronger effect = lower value; AID 651725; Q15475+O00167; hit rate 0.56% among 360,000; in the data active means activity change below about -65%; inconclusive means mostly about -30% to -63%
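AlphaScreen with GST-Six1 and His-Eya2 (5X mix: 250 nM and 500 nM), glutathione donor and nickel acceptor beads; buffer 50 mM Tris pH 8.0, 300 mM NaCl, 1 mM TCEP; 1 h at 37 C in the dark.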
Starred values were filed as active, the others as inactive; ? = inconclusive; / = not tested or not shown; [ ] = dose if it differs, or a comment. A selection: hits, their analogues and other compounds. The true share with any hit is near 18%. Unless noted, the call rests on the fitted dose curve; in most records, active means well fitted curve in the direction sought with a large enough effect; inconclusive means small, poorly fitted or top-dose-only effect, or another doubt; inactive means no such curve, though single readings can be large; an effect the other way counts as inactive or inconclusive. On the % scale 0 is the no-effect control and ±100 the full control effect.

SMILES	IL-1B inflam inh	TDP1 inh	CtBP-E1A inh	TDP1 cell CPT	DT40 TDP1 no CPT	Six1-Eya2 inh
C#CCOCCOCCOCCNc1nc(N2CCN(C(=O)CCCCCCCCCCNC(=O)Cn3cc(CCCCCN)nn3)CC2)nc(N2CCN(C(=O)CCCCCCCCCCNC(=O)[C@@H]([C@H](C)O)n3cc(C)nn3)CC2)n1	-20.4	4.4%	-0.8	?	?	-5.8
COc1cc(S(=O)(=O)NC2CCCC2)ccc1F	11.9	4.5%	9.6	1.3%	-1.0%	6.7
COc1ccc(NC(=O)C2(C)Cc3c(-c4cccc(C(N)=O)c4)ccnc3O2)cc1 (centres undefined)	-6.5	/	2.0	3.66µM*	3.66µM*	-1.2
O=C(Nc1cccc(S(=O)(=O)N2CCCCC2)c1)c1ccc([N+](=O)[O-])o1	-92.4*	-2.7%	-18.5	6.51µM*	4.11µM*	-10.3
CCCOc1ccc(C(=O)OCC(=O)c2c(N)n(C)c(=O)n(C)c2=O)cc1OC	7.9	-2.3%	0.0	2.6%	-11.3%	2.7
CCCn1c(CCC(=O)Nc2ccc(C)c(Cl)c2)nc2cccnc21	/	1.3%	/	?	?	/
CCn1cc(C(=O)NC2CCC(C)CC2)c(=O)c2cc(S(=O)(=O)N3CCCCC3)ccc21 (centres undefined)	/	9.0%	/	/	/	/
COc1ccc(-c2nc(-c3cccs3)c(-c3cccs3)[nH]2)cc1O	-2.4	6.8%	?	16.4µM*	13µM*	?
CCN(CC)c1nc(N)n(CCSC(=S)N(C)C)c(=O)n1	-4.2	/	/	-10.2%	-10.6%	1.8
COc1cccc(/C=N/NC(=O)CSc2nnc(C)n2-c2ccccc2)c1O	94.3	-10.3%	?	?	?	?
O=S(=O)(c1cccs1)N1CCN(c2cccc(Cl)c2)CC1	-10.6	/	13.4	-24.7%	-28.0%	3.0
CCOc1cc(-c2nc(-c3ccc(-c4ccccc4)nc3OCC)no2)cc(OCC)c1OCC	/	0.0%	/	?	?	/
CCc1ccccc1S(=O)(=O)Cc1ccc(C(=O)NCc2cccs2)o1	-5.2	-2.3%	/	18.4µM*	?	0.2
Cc1ccccc1-c1ccc(C(=O)Nc2cccc(F)c2)o1	?	1.3%	0.1	?	20.6µM*	-1.7
COc1cccc(NC(=O)c2ccc(-c3nc(COc4ccc(C)cc4)c(C)o3)cc2)c1	/	2.8%	/	?	?	/
O=C(Nc1ccccc1C(=O)OC1CCOC1=O)c1ccco1 (centres undefined)	5.6	4.8%	1.5	13.8%	-23.7%	-1.8
CCOc1cc(-c2noc(N)c2C(=O)OC)cc(OCC)c1OCC	-105.7*	5.1%	-21.8	-12.8%	?	0.6
CC1Cc2ccccc2N1C(=O)Cn1nnc(-c2ccccc2NC(=O)C2CCC2)n1 (centres undefined)	-11.2	2.4%	-1.8	?	14.6µM*	-3.6
Cc1ccc2nc(N)nnc2c1	-3.2	/	1.2	?	0.517µM*	-0.7
O=C(Nc1ccccc1)OCCN1CCOCC1	4.3	/	4.0	-20.5%	-7.3%	0.9
Cc1nn(Cc2ccc(F)cc2)c(C)c1NC(=O)C1c2ccccc2Oc2ccccc21	-24.8	4.6%	0.3	-25.7%	?	-20.1
O=C(NC1CCCCC1)c1cc(S(=O)(=O)N2CCN(c3ccccc3)CC2)ccc1Cl	-8.7	0.2%	2.5	?	?	0.2
